DT40 TDP1 no CPT: qHTS for Inhibitors of human tyrosyl-DNA phosphodiesterase 1 (TDP1): qHTS in cells in absence of CPT | DT40 Tdp1-/- hTDP1 cells, no CPT, ATP luminescence, 48 h | Potency, µM (series often up to 46.2 µM), for inactives: top-dose activity change, negative = growth inhibition, hits mostly inhibitors | 420,000 compounds, 15% hits | AID 686978, 2013; also: potency is read from the fitted curve at half-maximal effect; nearly all actives have a fitted effect of over 55% in size
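A cellular qHTS used chicken DT40 cells lacking endogenous Tdp1 but carrying stably transfected human TDP1. Compounds were applied without camptothecin, and cell growth kinetics were judged by ATP-dependent luminescence after ≥48 hr.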
IL1B secr inh: blocks inflammasome-driven IL-1 beta release; THP-1 LPS/ATP IL-1B secretion, AlphaLISA, 16 h; active compounds read low; activity change, % at 57.5 µM; 360,000 compounds, 4.7% hits; in the data active = activity change below about -50%; inconclusive = mostly about -30% to -49%
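Secreted IL-1B measured by AlphaLISA bead assay after 16 h compound exposure of THP-1 cells; compounds (final up to 57.5 uM) added 1 h before LPS (250 ng/mL) and ATP (1.25 mM) stimulation; lower signal means less secretion.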
TDP1 inh: inhibitors of human tyrosyl-DNA phosphodiesterase TDP1; Q9NUW8; recombinant TDP1, AlphaScreen DNA substrate cleavage; Potency, µM (series often up to 130 µM), without a hit: at the highest dose activity change, negative = inhibition, usual class: inhibitors; 350,000 compounds, 0.28% hits; AID 485290; also: potency is read from the fitted curve at half-maximal effect; nearly all actives have a fitted effect of over 40% in size
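Enzyme-compound mixtures sat 15 min at room temperature, followed by a 5 min reaction with 15 nM final substrate and 10 min with AlphaScreen beads. Recombinant human Tdp1 was used at 1 nM final.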
DT40 TDP1 CPT: DT40-hTDP1 cell growth loss with CPT; chicken DT40 Tdp1-/-;hTDP1 cells + 20 nM CPT, ATP luminescence, 48 h; Potency, µM (series often up to 46.2 µM), inactives show at the highest dose activity change, negative = growth inhibition, most hits filed as inhibitors; 420,000 compounds, 12% hits; AID 686979; also: potency is read from the fitted curve at half-maximal effect; nearly all actives have a fitted effect of over 55% in size
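Chicken DT40 Tdp1-/- cells stably complemented with human TDP1 were seeded at 400 cells/well in medium containing 20 nM camptothecin, exposed to pin-transferred compounds, and grown at 37 °C for at least 48 hr. Viability was read as ATP luminescence.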
ELG1 DNA repair: ELG1-dependent DNA repair inhibition. HEK293T ELG1-luciferase reporter, luminescence, 16 h; DNA damage induced by 5-fluorouridine. Potency, µM (top dose mostly 46.1 µM), inactives show at the highest dose activity change, negative = inhibition, hits mostly inhibitors. 330,000 compounds, 2.3% hits; also: potency is read from the fitted curve at half-maximal effect; nearly all actives have a fitted effect of over 55% in size
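Reporter activity after DNA damage by 5-fluorouridine is monitored. Compound-treated cells incubate 16 hr at 37 °C, then ONE-Glo is added for 30 min before luminescence reading.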
Giardia killer: Giardia lamblia killing; Giardia lamblia trophozoite viability; activity change, % at 7.66 µM, hits read low; 340,000 compounds, 0.15% hits; AID 540267; in the data active = activity change below about -80%; inconclusive = between about -30% and that limit;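 also: parasites exposed to compound for two days anaerobically before the ATP read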
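Giardia lamblia trophozoites (100 cells/well) were incubated with compounds for 48 h at 37 deg C under anaerobic conditions. Viability was read as ATP content by one-step luminescence after 15-30 min at room temperature.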
* marks the source's active call; other numbers are inactive results; ? = inconclusive; / = not tested or not shown; ! = not confirmed by another sample; [ ] = dose if it differs, or a comment. Compounds with a hit are over-represented: about 19% of the library has one in this group of screens. Unless noted, calls follow the shape of the dose curve; as a rule, active = well fitted curve in the direction sought with a large enough effect; inconclusive = small, poorly fitted or top-dose-only effect, or another doubt; inactive = no such curve, though single readings can be large; an effect the other way counts as inactive or inconclusive. % is scaled to controls: 0 for no effect and ±100 for the full control effect.

SMILES	DT40 TDP1 no CPT	IL1B secr inh	TDP1 inh	DT40 TDP1 CPT	ELG1 DNA repair	Giardia killer
CCc1ccc2oc(=O)cc(CN3CCN(Cc4ccccc4)CC3)c2c1	21µM*	9	/	?	1%	16
CCNc1ncc2nc(-c3ccc(F)cc3)c(=O)n(CCC#N)c2n1	-11%	/	/	1%	/	/
CCS(=O)(=O)C1=NN2C(=N)/C(=C\c3ccc(OCCOc4cccc(OC)c4)c(OC)c3)C(=O)N=C2S1	15%	18	/	-17%	3%	-11
Cc1[nH]c(=O)[nH]c(=O)c1/C=N/NC(=O)[C@H](C)N	?	-12	-10%	-4%	6%	-6
COc1ccc(C)cc1NC(=O)C1CCN(S(=O)(=O)c2ccc3c(c2)CCCN3C(C)=O)CC1	6%	/	3%	3%	/	/
CN(C)CCN(Cc1cc2cc3c(cc2[nH]c1=O)OCO3)C(=S)NCc1ccco1	-23%	0	0%	-26%	1%	7
Cc1cc(C(=O)N/N=C/C(Cl)=C/c2ccccc2)c(C)o1	21µM*	6	4%	29µM*	10%	?
CCCN(CC1CC1)C(=S)NC(=O)c1ccccc1C	-22%	-6	/	-2%	/	/
O=C(CSc1nnc(-c2ccccn2)o1)Nc1ccccc1F	-2%	0	1%	-2%	?	-5
O=C(NCc1ccc(Cl)cc1)c1ccc(COCC(F)(F)F)o1	?	-1	7%	-12%	-3%	-1
Cc1ccc(C(c2ccccc2)c2c(C)[nH]c3ccccc23)s1 (stereo not given)	/	/	1%	/	/	/
O=[N+]([O-])c1ccc(CSCc2ccc([N+](=O)[O-])cc2)cc1	8%	8	/	-4%	/	5
CCN(CC)C(=O)CSc1nc2cc3c(cc2c(=O)n1Cc1ccc(OC)cc1)OCO3	18µM*	11	-2%	23µM*	-23%	3
O=C1NC(=O)C(c2ccccc2[N+](=O)[O-])=C1Nc1ccc(O)c(Cl)c1	27µM*!	48	5%[56.1 µM]	7.3µM*!	?	7
COCCN(CC1CCCN(C2Cc3ccccc3C2)C1)C(=O)CSC (stereo not given)	-1%	-3	/	-15%	-1%	?
COc1cc(F)ccc1-c1csc(C(O)c2ccc(F)cc2)n1 (stereo not given)	?	-6	/	23µM*	/	/
CCN(CCN(C)C)C(=O)C1CCN(S(=O)(=O)c2c(C)noc2/C=C/c2ccccc2F)CC1	4.6µM*	-11	5%	2.9µM*	14%	3
CCN(Cc1ccc(OC)cc1)c1ccc(-c2nc(-c3ccncc3)no2)cc1[N+](=O)[O-]	?	/	6%	?	/	/
Cc1cccc(OCC(=O)Nc2ccc3nc(Nc4cccc(C(F)(F)F)c4)cc(C)c3c2)c1	13µM*	/	4%	21µM*	/	/
COc1ccccc1CNc1ncncc1-c1ccccc1C	-15%	/	32µM*	-13%	/	/
Oc1c(C(c2ccco2)N2CCN(C(c3ccccc3)c3ccccc3)CC2)sc2ncnn12 (stereo not given)	21µM*	-64*	10%	?	?	-18
Cc1ccccc1OCCNc1cc(N2CCNCC2)ccc1[N+](=O)[O-]	/	/	5%	/	-15%	/
Cc1cc(C)c(Cn2c(C(O)c3ccccc3)nc3ccccc32)c(C)c1 (stereo not given)	9.2µM*	/	8%	18µM*	/	/
COc1ccc(C(=O)N2CCC3(CC2)CN(c2ccccn2)C3)cc1	?	/	/	-10%	/	/

Screens as filed in PubChem.
